In all, about 96,000 compounds went through this assay and about 19,000 (20%) were called active.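 Rule for the calls: active = blocking of liver enzyme CYP2C9 beyond about 50% at 5 µM (limit read from the data); inactive = the rest.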 A selection follows.
What follows are molecules tested against Cytochrome P450 2C9 (Homo sapiens) (UniProt P11712) (assay: blockers of cytochrome P450 2C9 activity – biochemical, luminescence, ADME assay, primary screen (AID 777)). Conditions: CYP2C9 Supersomes, luciferin-H conversion, at 5 µM, hits give high values.
Cytochrome P450 2C9 (Homo sapiens), sequence (P11712 whole entry, looked up): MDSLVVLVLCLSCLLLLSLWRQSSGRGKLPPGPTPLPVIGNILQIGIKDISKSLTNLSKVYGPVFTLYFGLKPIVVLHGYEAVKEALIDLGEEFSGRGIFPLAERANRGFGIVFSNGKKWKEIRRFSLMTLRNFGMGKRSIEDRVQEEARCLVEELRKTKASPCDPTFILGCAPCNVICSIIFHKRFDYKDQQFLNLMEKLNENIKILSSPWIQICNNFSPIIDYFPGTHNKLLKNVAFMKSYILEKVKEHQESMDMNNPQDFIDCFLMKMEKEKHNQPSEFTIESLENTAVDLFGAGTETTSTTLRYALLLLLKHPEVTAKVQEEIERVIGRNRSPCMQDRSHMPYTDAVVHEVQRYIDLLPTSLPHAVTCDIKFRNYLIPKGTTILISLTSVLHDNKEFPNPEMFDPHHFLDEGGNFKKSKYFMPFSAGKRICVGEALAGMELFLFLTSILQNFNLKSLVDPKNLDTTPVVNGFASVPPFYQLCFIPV

**Q.** How did the inhibition turn out when `Cc1nc(C)c(C(=O)Nc2cccc(C)c2C)o1` was run?
**A.** The inhibition was 1.2% (inactive).

**Q.** `COc1cnc(SCc2ccc(Cl)c(Cl)c2)nc1Cl` was tested. Which inhibition did it give?
**A.** Its inhibition is 16.5% (inactive).

**Q.** With `O=C(C(NS(=O)(=O)c1cccc2nsnc12)c1ccccc1)N1CCN(c2ccccc2)CC1` (stereo not drawn) as the molecule, how does the inhibition read?
**A.** The inhibition was 97.4% (active).

**Q.** With `O=Cc1c(N2CCN(c3cccc(Cl)c3)CC2)nc2ccccn2c1=O` as the molecule, how does the inhibition read?
**A.** The inhibition was 49.1% (inactive).

**Q.** `Nc1nnc(SCCN2C(=O)c3ccccc3S2(=O)=O)s1` was tested. Which inhibition did it give?
**A.** The inhibition was -0.2% (inactive).

**Q.** How did the inhibition turn out when `Cc1cccc(OCc2nnc(SCc3nc4cc(C(F)(F)F)ccc4c(=O)[nH]3)o2)c1` was run?
**A.** The inhibition was 33% (inactive).

**Q.** How did the inhibition turn out when `COc1ccc(Nc2nc(Cl)nc(NCc3ccco3)n2)cc1` was run?
**A.** The inhibition was 5.9% (inactive).

**Q.** Which inhibition does the source give for `CCOc1ccc(OCC)c(NC(=O)C2CCN(S(=O)(=O)c3c(C)noc3C)CC2)c1` here?
**A.** Its inhibition is 48.4% (inactive).

**Q.** `CN(CCC#N)c1ncnc2scc(-c3ccccc3)c12` was tested. Which inhibition did it give?
**A.** Its inhibition is 19.4% (inactive).

**Q.** How did the inhibition turn out when `CC(=O)c1ccc(Oc2cc(C)nc(-n3nc(C)cc3C)n2)cc1` was run?
**A.** The inhibition was -5% (inactive).

**Q.** For `CCc1c(C)sc(NC(=O)OC)c1C(=O)N1CCOCC1`, which inhibition is on record?
**A.** Its inhibition is -10.7% (inactive).

**Q.** With `CC(=O)Oc1cccc(N2C(=O)CC(Nc3ccc(N4CCOCC4)cc3)C2=O)c1` (stereo not drawn) as the molecule, how does the inhibition read?
**A.** Its inhibition is 19.9% (inactive).

**Q.** How did the inhibition turn out when `Cc1noc(C)c1S(=O)(=O)N(CC(=O)NCc1ccc(Cl)cc1)c1ccc2c(c1)OCO2` was run?
**A.** Its inhibition is 68.9% (active).

**Q.** `O=S(=O)(c1ccccc1)N(CC(O)CN1CCCCC1)c1ccccc1` (stereo not drawn) was tested. Which inhibition did it give?
**A.** The inhibition was 56% (active).

**Q.** Which inhibition does the source give for `Cc1ccc(S(=O)(=O)N2CCCC2CO)cc1` (stereo not drawn) here?
**A.** Its inhibition is -37% (inactive).

**Q.** With `CCc1ccc(-c2cc(C(=O)NCc3ccco3)c3ccccc3n2)s1` as the molecule, how does the inhibition read?
**A.** Its inhibition is 39.4% (inactive).

**Q.** For `CC(C)NC(=O)C(=O)NCCN1CCN(S(=O)(=O)c2ccc(Cl)cc2)CC1`, which inhibition is on record?
**A.** The inhibition was 20.7% (inactive).

**Q.** With `CCOc1ccc2nc(N3CCCN(C(=O)Nc4ccccc4C)CC3)c(C#N)cc2c1` as the molecule, how does the inhibition read?
**A.** Its inhibition is 98.1% (active).

**Q.** `COc1cc(N=Cc2c(O)[nH]c3ccccc23)cc(OC)c1OC` was tested. Which inhibition did it give?
**A.** The inhibition was 66% (active).

**Q.** How did the inhibition turn out when `NS(=O)(=O)c1ccc(Nc2nc(-c3ccccc3)cs2)cc1` was run?
**A.** Its inhibition is 58% (active).

**Q.** With `CC(NCCO)C(=O)C12CC3CC(CC(C3)C1)C2` (stereo not drawn) as the molecule, how does the inhibition read?
**A.** Its inhibition is -0.7% (inactive).

**Q.** `O=C(CCl)NNc1cccc(Cl)n1` was tested. Which inhibition did it give?
**A.** Its inhibition is 10.1% (inactive).

**Q.** For `CC(=O)OC(C(=O)NCCc1ccccc1)c1cccnc1` (stereo not drawn), which inhibition is on record?
**A.** Its inhibition is -7.6% (inactive).

**Q.** How did the inhibition turn out when `COc1ccc(CN2CCCCC2C)cc1OC` (stereo not drawn) was run?
**A.** Its inhibition is -9.7% (inactive).

**Q.** How did the inhibition turn out when `CCn1c(=N)c(S(=O)(=O)c2ccc(F)cc2)cc2c(=O)n3ccccc3nc21` was run?
**A.** Its inhibition is -0.6% (inactive).

**Q.** `CCCCCCn1c(SCC(=O)c2ccccc2)nc2c1c(=O)[nH]c(=O)n2C` was tested. Which inhibition did it give?
**A.** The inhibition was 18.7% (inactive).

**Q.** Which inhibition does the source give for `Cc1ccc2c(CSc3nncs3)cc(=O)oc2c1` here?
**A.** Its inhibition is 67% (active).

**Q.** For `O=C(O)CSc1nccn1-c1cccc(Cl)c1`, which inhibition is on record?
**A.** The inhibition was 57.5% (active).

**Q.** For `O=C(COc1ccc(Cl)cc1)N1CCN(c2cccc(C(F)(F)F)c2)CC1`, which inhibition is on record?
**A.** Its inhibition is 13.6% (inactive).

**Q.** For `COc1ccccc1CNS(=O)(=O)c1ccc(C)cc1`, which inhibition is on record?
**A.** Its inhibition is -159% (inactive).

**Q.** Which inhibition does the source give for `COC(=O)C1C(=O)c2c([nH]c(C(=O)OCCSC)c2C)CC1C` (stereo not drawn) here?
**A.** The inhibition was 32.8% (inactive).

**Q.** With `O=C(NCCc1ccccc1)c1ccc(NC2=NC3CS(=O)(=O)CC3S2)cc1` (stereo not drawn) as the molecule, how does the inhibition read?
**A.** The inhibition was 0.2% (inactive).

**Q.** `Cc1ccc(NC(=O)CCN2CCc3ccccc3C2)cc1` was tested. Which inhibition did it give?
**A.** Its inhibition is 11.4% (inactive).

**Q.** For `O=C(Nc1ccc2c(c1)CCC2)c1cccc(S(=O)(=O)N2CCN(c3ccc(F)cc3)CC2)c1`, which inhibition is on record?
**A.** Its inhibition is 39.9% (inactive).

**Q.** How did the inhibition turn out when `Cc1ccc(N(CC(=O)Nc2cc(C)cc(C)c2)S(=O)(=O)c2cccc3nonc23)cc1` was run?
**A.** Its inhibition is 48.7% (inactive).

**Q.** Which inhibition does the source give for `CN(C)CCCNc1c2c(c(C#N)c3nc4ccccc4n13)CCC2` here?
**A.** The inhibition was 7.3% (inactive).

**Q.** `COc1ccc(-n2nnnc2SCC(=O)c2ccc(OC)c(OC)c2)cc1` was tested. Which inhibition did it give?
**A.** The inhibition was 45.6% (inactive).

**Q.** `Cc1ccccc1CN1CCN(C(=O)c2cccc(F)c2)CC1` was tested. Which inhibition did it give?
**A.** Its inhibition is 85.6% (active).

**Q.** Which inhibition does the source give for `NC(=S)c1ccc(C(N)=S)o1` here?
**A.** Its inhibition is 23.3% (inactive).

**Q.** For `CSc1ccc(-c2c(C#N)c(N)nc3c2c(C)nn3-c2ccccc2)cc1`, which inhibition is on record?
**A.** Its inhibition is 17.3% (inactive).

**Q.** Which inhibition does the source give for `Cc1cccn2c(=O)c3cc(C#N)c(=O)n(CCCN4CCOCC4)c3nc12` here?
**A.** Its inhibition is 47% (inactive).

**Q.** `COCCN1C(=O)c2oc3c(C)cc(C)cc3c(=O)c2C1c1cccc(O)c1` (stereo not drawn) was tested. Which inhibition did it give?
**A.** The inhibition was 98.6% (active).

**Q.** Which inhibition does the source give for `O=C(COc1ccc(/C=N/NS(=O)(=O)c2ccccc2)cc1)NCCc1ccccc1` here?
**A.** Its inhibition is 5.3% (inactive).

**Q.** How did the inhibition turn out when `COC(=O)C(C)Oc1ccc2c(-c3cccc([N+](=O)[O-])c3)cc(=O)oc2c1` (stereo not drawn) was run?
**A.** The inhibition was 28.8% (inactive).

**Q.** With `Cc1cc(Cl)c(S(=O)(=O)NCCC(=O)O)cc1OCC(N)=O` as the molecule, how does the inhibition read?
**A.** The inhibition was -23.5% (inactive).

**Q.** How did the inhibition turn out when `C1=C(N2CCOCC2)/C(=C/c2nc3ccccc3[nH]2)CC1` was run?
**A.** The inhibition was 11.9% (inactive).

**Q.** With `Cc1ccc(-n2ncc3c(=O)[nH]cnc32)c(C)c1` as the molecule, how does the inhibition read?
**A.** Its inhibition is 2.5% (inactive).

**Q.** Which inhibition does the source give for `COc1ccccc1CNC(=O)CCCn1c(=O)c2ccccc2n(CC(=O)NC2CCCC2)c1=O` here?
**A.** The inhibition was 44.7% (inactive).

**Q.** How did the inhibition turn out when `CC1(C)CC(CCC(=O)Nc2ccccc2Cl)C(=O)O1` (stereo not drawn) was run?
**A.** Its inhibition is -35.4% (inactive).

**Q.** How did the inhibition turn out when `Cc1cccc(-c2noc(-c3ccc(F)cc3)n2)c1` was run?
**A.** Its inhibition is 8.5% (inactive).

**Q.** For `CCN(CC)c1nc(-c2ccccc2)cc(C(F)(F)F)c1C#N`, which inhibition is on record?
**A.** The inhibition was 89.5% (active).

**Q.** `O=C1CCCc2c1[nH]c1ccc(Br)cc21` was tested. Which inhibition did it give?
**A.** The inhibition was 19.2% (inactive).

**Q.** Which inhibition does the source give for `CCC(=O)Nc1cccc(NC(=O)CSc2nnc(-c3ccc(NS(C)(=O)=O)cc3)n2C)c1` here?
**A.** The inhibition was 51.3% (active).

**Q.** With `CC(Oc1ccc(Cl)cc1)C(=O)Nc1ncccn1` (stereo not drawn) as the molecule, how does the inhibition read?
**A.** The inhibition was 0.9% (inactive).

**Q.** Which inhibition does the source give for `CN(C)/C=C(/C(=O)c1ccc(Cl)cc1)S(=O)(=O)c1ccccc1` here?
**A.** The inhibition was -9.5% (inactive).

**Q.** For `O=C(Nn1cc(C(=O)N2CCN(c3ccccc3F)CC2)c2ccccc2c1=O)c1cnccn1`, which inhibition is on record?
**A.** Its inhibition is 20.7% (inactive).

**Q.** With `COc1ccc(CCN2CNc3c(c(=O)n(C)c(=O)n3C)C2)cc1OC` as the molecule, how does the inhibition read?
**A.** The inhibition was -29.7% (inactive).

**Q.** How did the inhibition turn out when `O=c1cc(CN2CCN(c3cccc(Cl)c3)CC2)c2cc3c(cc2o1)CCCC3` was run?
**A.** The inhibition was 58.6% (active).

**Q.** How did the inhibition turn out when `CCN(c1ccccc1)S(=O)(=O)c1cccc(C(=O)O)c1` was run?
**A.** Its inhibition is 33.3% (inactive).

**Q.** Which inhibition does the source give for `CN1OC(COC(=O)c2ccc(Cl)cc2)CC1c1ccccc1` (stereo not drawn) here?
**A.** The inhibition was 37.4% (inactive).

**Q.** `CCC1CCCCN1CCCNC(=O)Cn1nc(-c2ccccc2)ccc1=O` (stereo not drawn) was tested. Which inhibition did it give?
**A.** Its inhibition is 9.1% (inactive).

**Q.** `CCOC(=O)c1csc(NC(=O)c2ccc(S(=O)(=O)N3CCCC3)cc2)n1` was tested. Which inhibition did it give?
**A.** The inhibition was -12.7% (inactive).

**Q.** `CCOC(=O)CCP(=O)(O)C(O)(c1ccccc1)c1ccccc1` was tested. Which inhibition did it give?
**A.** The inhibition was -3.3% (inactive).
